From PubChem BioAssay
Rows were chosen to be rich in hits. Some 1.7% of all compounds tested hit in one or more screens of this group.
p53ts 32C tox: cytotoxicity in p53ts cells at permissive temperature; H1299-p53A138V at 32C, ATP luminescence viability, 24 h; Potency, µM (top dose mostly 46.1 µM), inactives show at the highest dose activity change, negative = cytotoxicity, hits mostly cytotoxic; 0.93% of 130,000 active; AID 924;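 further: 0% = DMSO and -100% = full killing by reference compound; nearly all actives have a fitted effect of over 55% in size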
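H1299-p53 A138V cells (temperature-sensitive p53) exposed 24 h to up to 46 uM compound at 32C, where p53 is wild-type in conformation. Viability read as ATP luminescence and normalised to DMSO and 100 uM tamoxifen. AC50 fitted with the Hill equation.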
IkB sig inh: inhibitors of IkB signaling in ABC-DLBCL cells. ABC-DLBCL IkBa-CBG/CBR dual luciferase ratio, 4 h; response scale: scaled: untreated 0%, proteasome inhibitor 100%. Potency, µM (doses to about 57.1 µM), for the others: at the highest dose IkBa stabilization activation. 0.04% of 110,000 active. AID 445; active means well fitted curve in the direction sought with a large enough effect in the signal ratio, not every such curve was filed as active; inconclusive means small, poorly fitted or top-dose-only effect, or a change in a side signal; the % refers to the signal ratio;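 further: the direction sought is a rising ratio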
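Curves were fitted separately to fusion (green), unfused (red) and ratio luminescence, then classed by r2, magnitude and activity. Cells: OCI-Ly3, 4 h compound plus doxycycline at 37C; 10 uM MG-132 defined full response.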
Peg3 imprint: genomic imprint erasure induction; 0.02% of 110,000 active; Potency, µM (titrated, usually from 60.7 µM), for inactives: top-dose activity change, positive = activation, most hits filed as activators; mouse ES Peg3-LacZ reporter, beta-gal luminescence, 40 h
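Imprint erasure is scored as LacZ activity from the silenced maternal Peg3 allele in feeder-free female ES cells cultured 40 h with LIF. Luminescence is normalized to in-plate negative controls and fitted to the Hill equation.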
p53ts 39C tox: cytotoxicity in p53ts cells at nonpermissive temperature | Potency, µM (top dose mostly 46.1 µM), for the others: at the top dose activity change, negative = cell killing, actives largely listed as cytotoxic | 1.5% of 130,000 active | H1299-p53A138V viability at 39C, ATP luminescence, 24 h; further: on the % scale 0 is the no-effect control and ±100 the full control effect; nearly all actives have a fitted effect of over 55% in size
* marks the source's active call; other numbers are inactive results; ? = inconclusive; . = no result given; ! = not active in a repeat; [ ] = another dose, or the depositor's remark. Unless noted, the call rests on the fitted dose curve; in most records, active means well fitted curve in the direction sought with a large enough effect; inconclusive means small, poorly fitted or top-dose-only effect, or another doubt; inactive means no such curve, though single readings can be large; an effect the other way counts as inactive or inconclusive. Potency means the concentration at half of the fitted maximal effect.

SMILES	p53ts 32C tox	IkB sig inh	Peg3 imprint	p53ts 39C tox
COC(=O)c1cc(-c2ccc3ccccc3c2)[nH]c(=O)c1C#N	-17%[9.22 µM]	-2%[11.4 µM]	2%[10.9 µM]	0%[9.22 µM]
COc1cc(NC(=O)c2cc3ccccn3n2)cc(OC)c1OC	-7%	4%	15%[10.9 µM]	-16%
COc1c(-c2coc3cc4c(cc3c2=O)CC(O)C(C)(C)O4)ccc2c1C=CC(C)(C)O2 (stereo unspecified)	?	.	-34%	25µM*
O=C(NC1=NCCS1)C1COc2ccccc2O1 (stereo unspecified)	13µM*	?	-90%	13µM*
C/C(=N\NC(=O)c1nn(C)c(C)c1Br)c1ccc(NC(=O)c2ccccc2F)cc1	?	.	.	-5%
COc1ccc(NC(=O)Cn2c(SCc3ccc(C)cc3)nc3cccnc32)cc1OC	3.2µM*	.	.	.
CCC(C)NC(=O)CSc1nc2n[nH]c(C)c2c(=N)n1-c1cc(Cl)ccc1C (stereo unspecified)	?	?	-12%[10.9 µM]	13µM*
O=C1C(c2ccncc2)=C(O)c2ccccc21	3.2µM*	?	?	6.3µM*
CCCCC(CC)CO (stereo unspecified)	-4%[1.84 µM]	-1%	8%	0%
COc1cc2c(C=O)c3c4c(cc(OC)c(OC)c4c2cc1OC)CCN3C	?	.	-19%	16µM*
Nc1ncnc2c1nc(Cl)n2C1OC(CO)C(O)C1O (stereo unspecified)	?	.	-10%	?
CC(C)c1ccc(C2c3c(-c4ccccc4O)n[nH]c3C(=O)N2CCc2ccccc2)cc1 (stereo unspecified)	-11%	?	-8%[10.9 µM]	25µM*
CCOc1ccccc1NC(=O)c1ccc(NC(=O)c2ccco2)cc1	1%	.	.	33%
Clc1ccc(C2=Nn3c(nnc3-c3n[nH]c4c3CCC4)SC2)cc1Cl	48%	6%	-16%	13µM*
Cc1nn(C(=O)c2cccs2)c(N)c1-c1ccccc1	13µM*	1%	-8%	?
O=C(NCCN1CCOCC1)c1ccc(-n2c(=O)c(=O)[nH]c3ccccc32)cc1	7%	.	.	1%
CCOC(=O)CC(NS(=O)(=O)c1ccc2[nH]c3c(c2c1)CCCC3)c1ccccc1Cl (stereo unspecified)	32%	0%	-14%[10.9 µM]	13µM*
C=CCOC(=O)c1sc(NC(=O)c2ccco2)nc1C	10µM*	6%	-66%	?
COc1cc(/C=N/O)ccc1OCc1ccc(C(=O)O)cc1	8.9µM*	.	.	8.9µM*
COc1ccc(-c2cc(C(F)(F)F)nc(N3CCCCCC3)n2)cc1	-13%	0%	-5%	0%
CCc1nnc(NC(=O)CSc2nc3c(cc2C#N)CCC3)s1	2µM*	-2%	-44%	2µM*
c1ccc(-c2nc(-c3ccccn3)no2)cc1	5.6µM*	.	.	7.1µM*
C=CCOC(=O)C(C(C)=O)C(NC(=O)OC)c1cccs1 (stereo unspecified)	2%[9.22 µM]	.	.	-2%[9.22 µM]
Clc1cccc(-c2csc(-c3nc(-c4ccc(Br)s4)cs3)n2)c1	0%	0%	6%[10.9 µM]	-1%
O=S(=O)(c1ccc2c(c1)CCN2)N1CCCCCC1	-6%	1%	-5%[10.9 µM]	-7%
SMILES	p53ts 32C tox	IkB sig inh	Peg3 imprint	p53ts 39C tox
COc1ccc(/C=C/C(=O)c2cccs2)c(OC)c1	16µM*	.	-25%	5µM*
COc1cccc(-c2nnc(-c3ccc(C(F)(F)F)cc3)o2)c1	-3%	.	.	-7%
Cc1cccc(-n2ncc3c(NC(C)C)ncnc32)c1	13µM*	?	-34%	16µM*
CCCOc1ccc(-c2nc3ccccc3c(=O)o2)cc1	10µM*	63%	-46%[10.9 µM]	5µM*
COc1ccccc1C(=O)Nc1cccc(-c2cn3ccsc3n2)c1	-29%	?	-13%	-30%
CC1CCCCN1S(=O)(=O)c1ccc2[nH]c(=O)cc(C(=O)NCCc3ccc(Cl)cc3)c2c1 (stereo unspecified)	1%	-1%	-5%[10.9 µM]	-25%
